The list is not random: actives were taken first. Their share in the collection is about 1.8%.
PrPC surface inh = inhibitors of human cell surface prion protein PrPC, primary screen, cell-based, TR-FRET | TR-FRET read-out | inhibition, % at 13.8 µM | 370,000 compounds, 0.43% hits | AID 720596, 2013; in the data active = inhibition above about 24%
Sa ugtP lethal = growth inhibition of ugtP-null S. aureus, primary screen, RN4220 ugtP deletion, OD600; 16 h; 330,000 compounds, 0.54% hits; growth inhibition, % (no concentration beside the values); in the data active = growth inhibition above about 68%
RN4220 kill = growth inhibition of S. aureus RN4220, primary screen, OD600; 16 h; inhibition, % (test concentration not listed); 330,000 compounds, 0.33% hits; AID 1259311, 2017; in the data active = inhibition above about 85%
VHR inh abs = VHR1 phosphatase inhibitors, primary screen, biochemical, absorbance, uHTS | AID 1654, 2009 | Dual specificity protein phosphatase 3 (Homo sapiens), P51452 | inhibition, % at 13.3 µM | recombinant VHR phosphatase, pNPP absorbance | 290,000 compounds, 0.52% hits; in the data active = inhibition above about 50%
Target sequence (P51452 whole entry, looked up): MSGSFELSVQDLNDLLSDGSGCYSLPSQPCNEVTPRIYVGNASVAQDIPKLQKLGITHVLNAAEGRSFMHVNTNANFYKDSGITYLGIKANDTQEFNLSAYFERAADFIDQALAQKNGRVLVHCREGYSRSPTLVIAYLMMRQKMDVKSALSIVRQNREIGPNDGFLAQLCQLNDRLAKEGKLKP
PfHsp40 yeast = rescue of yeast from PfHsp40 toxicity, primary screen, S. cerevisiae, ATP luminescence | S. cerevisiae expressing PfHsp40, growth rescue | growth rescue, % at 12.5 µM | 340,000 compounds, 0.68% hits; in the data active = growth rescue above about 28%, passing the limit was not always enough;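 note: yeast W303a lacking pdr1 and pdr3 grown in galactose medium; growth measured after three days at 30 °C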
A number is an active result; 0 = inactive; - = no result shown; + = active, no number; ! = not active in a repeat.

SMILES | PrPC surface inh | Sa ugtP lethal | RN4220 kill | VHR inh abs | PfHsp40 yeast
CCSCc1nnc(SCC(=O)Nc2ccc(OC)cc2)n1C | 0 | 0 | 0 | 57.4 | 0
O=C(CCC(=O)Nc1ccc(Cl)cc1Cl)NN=Cc1ccc([N+](=O)[O-])o1 | - | 100.0 | 96.0 | - | -
COc1ccc(/C=C/C(=O)c2c(O)n(CCC3=CCCCC3)c(=O)[nH]c2=O)cc1 | 0 | 92 | 89 | 0 | 0
CC1CCc2sc(-c3n[nH]c(=S)o3)cc2C1 (stereo not given) | 0 | 0 | 0 | 0 | 330
O=C(C1=CC(c2csc3ccccc23)CC(OCc2ccc(CO)cc2)O1)N1CCN(Cc2ccc3c(c2)OCO3)CC1 (stereo not given) | - | 0 | 0 | - | -
O=C(O)COc1ccccc1C(Nc1ccccn1)c1cc(Cl)c2cccnc2c1O (stereo not given) | 0 | 0 | 0 | 0 | 57.9
CC(C)/C(C=O)=C(\NC1CCCCC1)c1ccccc1 | - | 0 | 0 | - | -
O=C(O)Cn1c(=O)c(-c2ccccc2)nc2ccccc21 | 0 | 0 | 0 | 0 | 0
CCCCCCNC(=O)CC(c1ccccc1)c1cc(Br)ccc1O (stereo not given) | 0 | 0 | 0 | 0 | 40
CCCOc1ccc(N2C(=O)CC(N3CCOCC3)C2=O)cc1 (stereo not given) | 0 | 0 | 0 | 0 | 0
CCOC(=O)C1C2COc3ccc(C)cc3C2N2C(=O)CN(Cc3ccc(C)cc3)C(=O)[C@@]12C (stereo not given in full) | - | 0 | 0 | - | -
O=C1/C(=C/c2ccc(N3CCCC3)cc2)NC(=S)N1C1CC1 | 0 | 0 | 0 | 51.6 | 0
CCCCC1CCC(c2ccc(C(N)=O)cc2)CC1 (stereo not given) | 0 | 0 | 0 | 0 | 0
CC1CCC(C(C)C)C(OC(=O)C[n+]2cc(-c3ccc(Cl)cc3)n3c2CCC3)C1 (stereo not given) | 0 | 100.7 | 100.8 | 0 | 0
CC1CN(C(C)CO)C(=O)c2cccc(NC(=O)C3CCCCC3)c2OC1CN(C)C(=O)Nc1ccccc1 (stereo not given) | - | 0 | 0 | - | -
COC(=O)C1=C(c2cc3ccccc3s2)CC2CCC1N2C(=O)NCc1cccc2ccccc12 (stereo not given) | - | 0 | 0 | - | -
CC(=Nc1nc2ccccc2n1C)c1cc(Cl)ccc1O | - | 0 | 0 | - | -
O=c1ccc2ccc(OC3OC(CO)C(O)C(O)C3O)c(O)c2o1 (stereo not given) | - | 0 | 0 | - | -
CC(C)(C)C(=O)C(C#N)=Cc1ccc(O)cc1 | - | 0 | 0 | - | -
CCOc1ccc(N(CC(=O)Nc2ccccc2Cl)S(C)(=O)=O)cc1 | 0 | 0 | 0 | 58.7 | 0
COc1c(OC(C)=O)ccc(C=NNC(=O)c2ccc(Br)cc2)c1[N+](=O)[O-] | - | 0 | 0 | - | -
S=c1[nH]nc(-c2ccc3ccccc3n2)n1-c1cc(Cl)cc(Cl)c1 | 0 | 0 | 0 | 55 | 0
NC1=NC[C@H](Cc2ccc(O)cc2)N1CCCCC1CCCCC1 | 0 | 100.3 | 100.3 | 0 | 0
CCOC(=O)[C@]12Cc3ccc(C)cc3[C@H]1N(C1CCCCC1)C(=O)c1cc(OC)ccc12 | 35.6 | - | - | - | -
CC=CC(=O)Nc1cccc(C2=NOC3(C2)CC(C(N)=O)N(C(=O)C(c2ccccc2)c2ccccc2)C3)c1 (stereo not given) | - | 0 | 0 | - | -
SMILES | PrPC surface inh | Sa ugtP lethal | RN4220 kill | VHR inh abs | PfHsp40 yeast
Cc1nn(-c2ccccc2)c(Cl)c1C=NNC(=O)CCNc1n[nH]c(=O)[nH]c1=O | - | 0 | 0 | - | -
COc1cccc(/C=C2\SC(=O)N(CC(=O)NC3CCS(=O)(=O)C3)C2=O)c1 (stereo not given) | 0 | 0 | 0 | 59.8 | 0
CCOC(=O)c1ccc(N2C(=O)CC(N3CCCC(C)C3)C2=O)cc1 (stereo not given) | 0 | 0 | 0 | 0 | 584.6
O=C(CNC(=O)OCc1ccccc1)NC1CCCCCC1 | 0 | 0 | 0 | 53.0 | 0
CCn1c(-c2cc(-c3ccc(OC(C)C)cc3)nc3ccccc23)n[nH]c1=S | - | 0 | 0 | 0 | 0
Cc1nc(SCc2ccccc2F)c2cnn(-c3ccccc3)c2n1 | - | + | 0 | 0 | -
Cc1ccc(-n2nnc3c(=O)n(Cc4cc(C)ccc4C)cnc32)cc1 | 0 | 0 | 0 | 51.6 | 0
Clc1ccc(-c2cc3ccccc3nc2N2CCOCC2)cc1 | 0 | 92.9 | 0 | 0 | 0
CC(=O)c1cccc(S(=O)(=O)N(Cc2cc3cc4c(cc3[nH]c2=O)OCCO4)CC2CCCO2)c1 (stereo not given) | 0 | 0 | 0 | 0 | 0
O=C(Nc1ccc(F)c(Cl)c1)C1CC(=O)n2c(nc3ccccc32)N1 (stereo not given) | 0 | 0 | 0 | 53 | 0
FC(F)(F)Oc1ccc(NC(=S)Nc2ccc(OC(F)(F)F)cc2)cc1 | 0 | 92 | 99 | 0 | 145
COc1cc(C=CC(=O)O)cc(S(=O)(=O)NCCO)c1OC | - | 0 | 0 | - | -
COc1ccc(N(CC(=O)Nc2cccc(F)c2)S(=O)(=O)c2c(C)[nH]c(=O)[nH]c2=O)cc1 | 0 | 0 | 0 | 56 | 0
CCOC(=O)c1c(N2C(=O)CC(Sc3ccccc3C(=O)O)C2=O)sc2c1CCCC2 (stereo not given) | 0 | 0 | 0 | 0 | 41.0
COc1ccc(C(NC(C)=O)c2ccc3cccnc3c2O)c(OC)c1 (stereo not given) | - | 0 | 0 | 0 | 0
Cc1ccc(NC(=O)c2ccc(NN=Cc3cccc(O)c3)c([N+](=O)[O-])c2)cc1 | - | 0 | 0 | - | -
CC(=CC(=O)C(F)(F)F)Nc1ccc(C(F)(F)F)cc1 | - | 0 | 0 | - | -
CC(=O)OCC1OC(ON=CC(C)C(OCc2ccccc2)C(C)C)C(OC(C)=O)C(OC(C)=O)C1OC(C)=O (stereo not given) | - | 0 | 0 | - | -
CC[C@H](C)C(=O)O[C@H]1C[C@@H](C)C=C2C=C[C@H](C)[C@H](CC[C@@H]3C[C@@H](O)CC(=O)O3)[C@H]21 | 0 | 0 | 0 | 0 | 69!
NC(N)=NC(=O)c1nc(Cl)c(N2CCCCCC2)nc1N | 0 | - | - | - | 0
CC(=NNC(=O)c1cccc(N2CCCC2=O)c1)c1ccc(N)cc1 | - | 0 | 0 | - | -
O=C(c1cccc(-c2ccccc2)c1)N1CC[C@@H](N2CCC(O)CC2)[C@H](O)C1 | 0 | - | - | 51 | 0
CCOC(=O)C1=C(C)NC(C)=C(C(=O)OC)C1c1cccc([N+](=O)[O-])c1 (stereo not given) | 0 | 0 | 0 | 0 | 0
CC(C)Cn1c(=O)c(C(=O)NN=Cc2cccc(F)c2)c(O)c2ccccc21 | - | 99 | 100 | - | -
COc1cc(C=NNc2nncn2N)ccc1OCc1c(C)no[n+]1[O-] | - | 0 | 0 | - | -
SMILES | PrPC surface inh | Sa ugtP lethal | RN4220 kill | VHR inh abs | PfHsp40 yeast
COc1ccc(CN2C(=O)/C(=C/c3ccc(-c4ccc(Cl)c(C(=O)O)c4)o3)SC2=S)cc1 | - | - | - | 0 | -
CCCCn1c(O)c(C(=O)/C=C/c2ccc3c(c2)OCO3)c(=O)[nH]c1=O | 0 | - | - | 0 | 0
CCCCCn1c(=O)c(C(=O)Nc2ccccc2S(N)(=O)=O)c(O)c2ccccc21 | 0 | 100 | 100 | 0 | 0
CCn1c(Cl)c(C=O)sc1=NS(=O)(=O)c1ccccc1 | - | 0 | 0 | - | -
Cc1ccc(P(=O)(CC(=O)O)c2ccc(C)cc2)cc1 | 0 | 0 | 0 | 0 | 0
Cc1ccccc1OCC(=O)N/N=C/c1ccc([N+](=O)[O-])o1 | 0 | - | - | 51.9 | 0
COc1ccc(NC(=S)N(C(C)C)C2CCN(C(C)C)CC2)cc1Cl | - | - | - | 53 | -
COc1ccc2c(C)c(C(=O)N3CC[C@@H](N4CCC(O)CC4)[C@H](O)C3)oc2c1 | 0 | 0 | 0 | 0 | 0
COc1ccc(C2CC(=O)C3=C(C2)NC(C)=C(C(=O)Nc2ccccc2C)C3c2coc3ccc(C)cc3c2=O)cc1OC (stereo not given) | 0 | 0 | 0 | 0 | 63.1
Cc1cc(Cl)ccc1OC(C)C(=O)Nc1ccc(C(=O)Nc2ccccc2C(=O)O)cc1 (stereo not given) | 0 | 0 | 0 | 0 | 52

Source: PubChem (several laboratories)
